In all, about 52,000 compounds went through this assay and about 4,300 (8.3%) were called active. Rule as the data show it: active = survival mostly below about 52% (no sharp cut-off); inactive = mostly above about 56%. Shown is part of a subset that was picked to be rich in actives.
System: DeltatarO mutant
Test: S. aureus survival, RN4220 and DeltatarO strains – OD600, teichoic acid synthesis inhibitors, primary screen (AID 463173)
Details: S. aureus RN4220 wild type/DeltatarO growth, OD600, 18 h, active compounds read low, screened at 18.75 µg/mL (by protocol)

Q: With `CC1CCCCN1CC(=O)N1CCCc2c1c(=O)oc1ccc(OCc3ccccc3)cc21` (stereo not drawn) as the compound, how does the survival read?
A: Its survival is 77% (inactive).

Q: `CCOC(=O)N1CCN(C(=O)c2c(C)nn(-c3cccc(C)c3)c2-n2cccc2)CC1` was tested. Which survival did it give?
A: Its survival is 20% (active).

Q: How did the survival turn out when `CCCCOC(=O)c1ccc(NC(=O)c2ccc3c(c2)CCCN3S(C)(=O)=O)cc1` was run?
A: The survival was 96% (inactive).

Q: Which survival does the source give for `O=C(Nc1ccc(Br)cc1)c1cc(-c2cccs2)nc2ccccc12` here?
A: Its survival is 83% (inactive).

Q: `CCN1CCN(c2cc(C)c3cc(NC(=O)/C=C/c4ccc(C)cc4)ccc3n2)CC1` was tested. Which survival did it give?
A: Its survival is 52% (inactive).

Q: `Cc1oc2ccc(O)c(CN3CCN(C)CC3)c2c1C(=O)Nc1cccc(C(F)(F)F)c1` was tested. Which survival did it give?
A: Its survival is 81% (inactive).

Q: Which survival does the source give for `OC1(C#CCN2CCCCCC2)CCCCC1` here?
A: Its survival is 93% (inactive).

Q: With `Cc1cccc(Nc2nnc(-c3ccc(C)c(S(=O)(=O)N4CCCCC4)c3)c3ccccc23)c1` as the compound, how does the survival read?
A: Its survival is 104% (inactive).

Q: For `C=CCN1C(=O)C2(C(C#N)=C(N)Oc3n[nH]c(COC)c32)c2ccccc21` (stereo not drawn), which survival is on record?
A: The survival was 109% (inactive).

Q: With `CCOc1ccc(-n2c(=O)c3c(C)c(C)sc3n(Cc3cc(=O)n4cc(Cl)ccc4n3)c2=O)cc1` as the compound, how does the survival read?
A: Its survival is 69% (inactive).

Q: `O=C(CSc1nc2ccccc2nc1Cc1ccc(F)cc1)Nc1ccc2c(c1)OCO2` was tested. Which survival did it give?
A: The survival was 52% (active).

Q: How did the survival turn out when `COc1cc(NC(=O)CCCSc2nc(-c3ccco3)cc(C(F)(F)F)n2)cc(OC)c1OC` was run?
A: The survival was 38% (active).

Q: `Cn1cc(S(=O)(=O)N2CCCCCC2)cc1C(=O)Nc1ccc(Cl)c(C(F)(F)F)c1` was tested. Which survival did it give?
A: The survival was 67% (inactive).

Q: How did the survival turn out when `Cc1ccc(-c2cc(C(F)(F)F)c(C#N)c(SCC(=O)Nc3ccccc3)n2)cc1` was run?
A: Its survival is 53% (active).

Q: Which survival does the source give for `O=C(c1ccc(CS(=O)c2ccccc2Cl)o1)N1CCN(c2ccccc2F)CC1` (stereo not drawn) here?
A: Its survival is 84% (inactive).

Q: With `Clc1ccc(CCNC(c2ccc(Cl)cc2)c2nnc(-c3ccccc3)o2)cc1` (stereo not drawn) as the compound, how does the survival read?
A: The survival was 98% (inactive).

Q: How did the survival turn out when `Cc1nn(S(=O)(=O)c2ccc(F)cc2)c(C)c1S(=O)(=O)N1CCC(C)CC1` was run?
A: The survival was -1% (active).

Q: For `O=C(CCS(=O)(=O)c1cc(Br)cc2c1N(C(=O)C1CC1)CC2)NCc1ccccc1Cl`, which survival is on record?
A: The survival was 100% (inactive).

Q: Which survival does the source give for `CCC(C)NC(=O)c1cc(-c2cccc(OC)c2)on1` (stereo not drawn) here?
A: The survival was 32% (active).

Q: With `CCc1ccc(NC(=O)Cn2c(=O)n(CCC(C)C)c(=O)c3cccnc32)cc1` as the compound, how does the survival read?
A: The survival was 76% (inactive).

Q: `COc1ccccc1C1Nc2ccccc2-n2c(-c3ccccc3)c3c(=O)n(C)c(=O)n(C)c3c21` (stereo not drawn) was tested. Which survival did it give?
A: Its survival is 53% (inactive).

Q: For `CCSc1nc2ccccc2c(OCc2ccc(Cl)cc2)c1C(=O)OC`, which survival is on record?
A: Its survival is 98% (inactive).

Q: `CCOc1ccccc1NC(=O)Cn1c(=O)n(CC(=O)NCc2ccccc2Cl)c(=O)c2sccc21` was tested. Which survival did it give?
A: The survival was 154% (inactive).

Q: `Cc1c(Cl)cccc1NC(=O)c1ccc2c(c1)nnn2C1CCCC1` was tested. Which survival did it give?
A: Its survival is 108% (inactive).

Q: How did the survival turn out when `CCc1ccccc1NC(=O)CCS(=O)(=O)c1cccc2nonc12` was run?
A: The survival was 74% (inactive).

Q: For `O=C(NCc1ccco1)Nc1ccccc1`, which survival is on record?
A: The survival was 94% (inactive).

Q: `COc1ccc(-c2noc(-c3nnn(-c4ccc(C(C)C)cc4)c3C)n2)cc1OC` was tested. Which survival did it give?
A: The survival was 67% (inactive).

Q: Which survival does the source give for `CCOC(=O)c1c(C)oc2ccc(N(C(=O)c3ccncc3)S(=O)(=O)c3ccc(CC)cc3)cc12` here?
A: The survival was 60% (inactive).

Q: With `O=c1[nH]c(C2CCCNC2)nc2c1nnn2Cc1ccccc1` (stereo not drawn) as the compound, how does the survival read?
A: The survival was 98% (inactive).

Q: How did the survival turn out when `CSc1nsc(NC(=O)Nc2ccccc2C(F)(F)F)n1` was run?
A: The survival was 13% (active).

Q: How did the survival turn out when `CCN1CCOC(=O)C1CC(=O)Nc1cc(C)cc(C)c1` (stereo not drawn) was run?
A: The survival was 142% (inactive).

Q: Which survival does the source give for `Cn1c(=O)oc2cc(S(=O)(=O)NC(Cc3ccccc3)C(=O)NCc3ccccc3Cl)ccc21` (stereo not drawn) here?
A: Its survival is 110% (inactive).

Q: Which survival does the source give for `COc1ccc(-c2csc(N(CC(C)C)C(=O)c3cccs3)n2)cc1` here?
A: The survival was 76% (inactive).

Q: Which survival does the source give for `COc1ccc(C)cc1NC(=O)C(=O)NCCc1csc2nc(-c3ccccc3F)nn12` here?
A: Its survival is 72% (inactive).

Q: For `Oc1cccc(C(Nc2ccccn2)c2ccc3cccnc3c2O)c1Cl` (stereo not drawn), which survival is on record?
A: Its survival is 26% (active).

Q: For `CCCCCc1ccc(-c2ccc(C(=O)Oc3ccc(C(=O)OC)cc3)cc2)nc1`, which survival is on record?
A: The survival was 71% (inactive).

Q: With `COc1ccc(CN2C(=O)C(NC(=O)c3ccccc3OC)(C(F)(F)F)N=C2c2ccccc2)cc1` (stereo not drawn) as the compound, how does the survival read?
A: The survival was 87% (inactive).

Q: `Cc1ccc(CNCc2c(C(=O)O)n(Cc3ccccc3C)c3cc(C)ccc23)cc1` was tested. Which survival did it give?
A: Its survival is 67% (inactive).

Q: How did the survival turn out when `O=C(CN1CCC(NC(=O)Nc2ccccc2-c2ccccc2)CC1)NCc1ccco1` was run?
A: Its survival is 78% (inactive).

Q: Which survival does the source give for `COc1ccccc1CNC(=O)c1cc2c(s1)-c1ccc(Cl)cc1SC2` here?
A: Its survival is 79% (inactive).

Q: For `N#Cc1c(NC(=O)c2ccccc2)oc(-c2ccccc2)c1-c1ccccc1`, which survival is on record?
A: Its survival is 56% (inactive).

Q: Which survival does the source give for `Cc1ccc(NC(=O)NCCc2c(C)nn(C)c2C)c(Cl)c1` here?
A: Its survival is 72% (inactive).

Q: With `CCc1ccc(NC(=O)Cn2c(=O)n(-c3cc(OC)c(OC)c(OC)c3)c(=O)c3ccccc32)cc1` as the compound, how does the survival read?
A: The survival was 72% (inactive).

Q: `COc1ccc(NS(=O)(=O)c2nnc(NC(=O)c3ccccc3F)s2)cc1` was tested. Which survival did it give?
A: The survival was 72% (inactive).

Q: `Cc1c(Cl)cccc1NC(=O)c1cc(S(=O)(=O)N2CCCCC2)cn1C` was tested. Which survival did it give?
A: Its survival is 99% (inactive).

Q: How did the survival turn out when `CCOC(=O)c1ccc(Nc2nc3ccccc3n3c(C)nnc23)cc1` was run?
A: The survival was 67% (inactive).

Q: How did the survival turn out when `Cc1cc(C)cc(OC(C)C(=O)Nc2c(C(=O)c3ccccc3)oc3ccccc23)c1` (stereo not drawn) was run?
A: Its survival is 17% (active).

Q: Which survival does the source give for `Cn1cc(-c2cc3n(n2)CCC(=O)N3CCCC(=O)Nc2ccccc2Cl)c2ccccc21` here?
A: The survival was -5% (active).

Q: Which survival does the source give for `CCOC(=O)C1=C(CN2CCCCC2)NC(=O)NC1c1ccc(OC)cc1` (stereo not drawn) here?
A: The survival was 84% (inactive).

Q: Which survival does the source give for `CCOc1ccc(C2CC(=O)Nc3c2c(=O)nc(SCc2ccccc2C)n3C)cc1OC` (stereo not drawn) here?
A: Its survival is 42% (active).

Q: `Cc1oc2ncnc(N3CCCCC3)c2c1C(=O)N1CCN(c2ccc(Cl)cc2)CC1` was tested. Which survival did it give?
A: Its survival is 60% (inactive).

Q: For `Cc1ccc(-c2nc3nc(C)cc(N4CCN(c5cc(Cl)ccc5C)CC4)n3n2)cc1`, which survival is on record?
A: Its survival is 86% (inactive).

Q: How did the survival turn out when `O=C1[C@@H]2CSC(c3ccc(C(F)(F)F)cc3)N2C(=O)N1c1ccccc1` (stereo partly drawn) was run?
A: Its survival is 81% (inactive).

— PubChem BioAssay AID463173 (ICCB-Longwood Screening Facility, Harvard Medical School, 2010)
